Data from PubChem BioAssay (Tox21).
Results filed as inconclusive are left out. Activity calls are given as the source filed them. Calls come from the whole dose curve; as a rule, active = well fitted curve in the direction sought with a large enough effect in the repeat runs; inconclusive = weak or mixed curves; inactive = no such curve, though single readings can be large; an effect the other way counts as inactive or inconclusive.

Tests used:
[1] = qHTS RealTime-Glo MT Cell Viability Assay in HepG2 cells - 40 hour (AID 1224870); note: nearly all actives have a fitted effect of over 50% in size
Summary of the method: (§1)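 HepG2 cells (600/well) mixed with RealTime-Glo MT reagent, settled 5 h at 37 C/5% CO2 before compound addition. Nonlytic NanoLuc luminescence from viable-cell prosubstrate reduction read repeatedly during 40 h treatment at 37 C.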

[2] = A CellTox Green Cytotoxicity Assay to monitor cytotoxicity in HEK293 cells - 40 hour (AID 1224871); note: nearly all actives have a fitted effect of over 45% in size
Summary of the method: (§2)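 Each value comes from one timepoint of a single continuous run in which HEK293 cells with CellTox Green were exposed to compound for up to 40 h at 37 C, dye fluorescence rising with cell death.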

[3] = qHTS RealTime-Glo MT Cell Viability Assay in HEK293 cells - 16 hour (AID 1224872); note: top concentration of the series differs between compounds; nearly all actives have a fitted effect of over 50% in size
Summary of the method: (§3)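 Tox21 10K qHTS, HEK293, 600 cells/well, RealTime-Glo reagent co-dispensed with cells; 5 h preincubation, compound by pintool, 37 C, luminescence at 0–40 h.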

[4] = qHTS RealTime-Glo MT Cell Viability Assay in HepG2 cells - 8 hour (AID 1224873); note: nearly all actives have a fitted effect of over 55% in size
Summary of the method: as §1

[5] = qHTS RealTime-Glo MT Cell Viability Assay in HEK293 cells - 40 hour (AID 1224874); conditions: RealTime-Glo luminescence; max response: active compounds read low; note: nearly all actives have a fitted effect of over 50% in size
Summary of the method: (§4)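 qHTS format; HEK293 cells with NanoLuc/prosubstrate reagent, 37 C/5% CO2 for 5 h pre-dosing; compounds 23 nL in DMSO; luminescence at each time point reflects viable cells.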

[6] = A CellTox Green Cytotoxicity Assay to monitor cytotoxicity in HepG2 cells - 16 hour (AID 1224876); note: nearly all actives have a fitted effect of over 45% in size
Summary of the method: (§5)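 Continuous culture of HepG2 cells with a membrane-impermeant DNA dye; rising fluorescence marks dead cells. Compound exposure lasted up to 40 h at 37 C, with reads every 8 h from 0 h.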

[7] = qHTS RealTime-Glo MT Cell Viability Assay in HepG2 cells - 32 hour (AID 1224877); note: nearly all actives have a fitted effect of over 55% in size
Summary of the method: (§6)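 Cells + NanoLuc/prosubstrate dispensed (600 cells/well) → 5 h at 37 C/5% CO2 → compounds in DMSO transferred → 40 h incubation at 37 C, luminescence read at 0, 8, 16, 24, 32, 40 h.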

[8] = A CellTox Green Cytotoxicity Assay to monitor cytotoxicity in HepG2 cells - 24 hour (AID 1224878); note: nearly all actives have a fitted effect of over 45% in size
Summary of the method: as §5

[9] = A CellTox Green Cytotoxicity Assay to monitor cytotoxicity in HepG2 cells - 40 hour (AID 1224879); note: nearly all actives have a fitted effect of over 40% in size
Summary of the method: as §5

[10] = qHTS RealTime-Glo MT Cell Viability Assay in HEK293 cells - 0 hour (AID 1224880); note: top concentration of the series differs between compounds; nearly all actives have a fitted effect of over 45% in size
Summary of the method: as §4

[11] = A CellTox Green Cytotoxicity Assay to monitor cytotoxicity in HEK293 cells - 32 hour (AID 1224881); note: nearly all actives have a fitted effect of over 40% in size
Summary of the method: as §2

[12] = A CellTox Green Cytotoxicity Assay to monitor cytotoxicity in HepG2 cells - 0 hour (AID 1224882); note: nearly all actives have a fitted effect of over 35% in size
Summary of the method: as §5

[13] = A CellTox Green Cytotoxicity Assay to monitor cytotoxicity in HepG2 cells - 32 hour (AID 1224883); note: nearly all actives have a fitted effect of over 50% in size
Summary of the method: as §5

[14] = A CellTox Green Cytotoxicity Assay to monitor cytotoxicity in HEK293 cells - 8 hour (AID 1224884); note: nearly all actives have a fitted effect of over 35% in size
Summary of the method: as §2

[15] = qHTS RealTime-Glo MT Cell Viability Assay in HepG2 cells - 16 hour (AID 1224885); note: nearly all actives have a fitted effect of over 50% in size
Summary of the method: as §6

[16] = qHTS RealTime-Glo MT Cell Viability Assay in HEK293 cells - 24 hour (AID 1224886)
Summary of the method: as §3

[17] = qHTS RealTime-Glo MT Cell Viability Assay in HEK293 cells - 8 hour (AID 1224887)
Summary of the method: as §4

[18] = A CellTox Green Cytotoxicity Assay to monitor cytotoxicity in HEK293 cells - 16 hour (AID 1224888); note: nearly all actives have a fitted effect of over 35% in size
Summary of the method: as §2

[19] = qHTS RealTime-Glo MT Cell Viability Assay in HepG2 cells - 0 hour (AID 1224889); note: nearly all actives have a fitted effect of over 50% in size
Summary of the method: as §6

[20] = A CellTox Green Cytotoxicity Assay to monitor cytotoxicity in HEK293 cells - 24 hour (AID 1224875)
Summary of the method: as §2
% is set by controls: 0 for no effect and ±100 for the full control effect.

O=C(O)COc1nn(Cc2ccccc2)c2ccccc12
inactive: Potency [1] | Potency [2] | Potency [3] | Potency [4] | max response [5] 3.59% | Potency [6] | Potency [7] | Potency [8] | Potency [9] | Potency [10] | Potency [11] | Potency [12] | Potency [13] | Potency [14] | Potency [15] | Potency [16] | Potency [17] | Potency [18] | Potency [19]

CCCCCCCCCCCCN(CCCCCCCCCCCC)CCCCCCCCCCCC
inactive: Potency [1] | Potency [2] | Potency [3] | Potency [4] | Potency [20] | Potency [6] | Potency [7] | Potency [8] | Potency [9] | Potency [10] | Potency [11] | Potency [12] | Potency [13] | Potency [14] | Potency [15] | Potency [16] | Potency [17] | Potency [18] | Potency [19]

CCOC(=O)C(=O)OCC
inactive: Potency [1] | Potency [2] | Potency [3] | Potency [4] | Potency [6] | Potency [7] | Potency [8] | Potency [9] | Potency [11] | Potency [12] | Potency [13] | Potency [14] | Potency [15] | Potency [16] | Potency [17] | Potency [19]

CC(C)c1cc2c(cc1S(=O)(=O)O)[C@@]1(C)CCC[C@@](C)(C(=O)O)[C@@H]1CC2
inactive: Potency [1] | Potency [2] | Potency [3] | max response [5] 1.39% | Potency [20] | Potency [6] | Potency [7] | Potency [8] | Potency [9] | Potency [10] | Potency [11] | Potency [12] | Potency [13] | Potency [14] | Potency [15] | Potency [16] | Potency [17] | Potency [18] | Potency [19]

COc1nc(N)nc2c1ncn2[C@@H]1O[C@H](CO)[C@@H](O)[C@@H]1O
inactive: Potency [1] | Potency [2] | Potency [3] | Potency [4] | max response [5] 14.1% | Potency [6] | Potency [7] | Potency [8] | Potency [9] | Potency [10] | Potency [11] | Potency [14] | Potency [15] | Potency [16] | Potency [17] | Potency [18] | Potency [19]

Cc1c(NC(C)C)c(=O)n(-c2ccccc2)n1C
inactive: Potency [1] | Potency [2] | Potency [3] | Potency [4] | max response [5] 2.55% | Potency [6] | Potency [7] | Potency [9] | Potency [11] | Potency [12] | Potency [13] | Potency [14] | Potency [15] | Potency [16] | Potency [17] | Potency [18] | Potency [19]

c1ccc([C@H]2CN3CCSC3=N2)cc1
inactive: Potency [1] | Potency [2] | Potency [3] | Potency [4] | Potency [20] | Potency [6] | Potency [7] | Potency [9] | Potency [11] | Potency [12] | Potency [13] | Potency [14] | Potency [15] | Potency [16] | Potency [17] | Potency [18] | Potency [19]

CC(=O)OC/C=C(\C)CC/C=C(\C)CCC=C(C)C
inactive: Potency [1] | Potency [2] | Potency [3] | Potency [4] | Potency [6] | Potency [7] | Potency [8] | Potency [9] | Potency [11] | Potency [12] | Potency [13] | Potency [14] | Potency [15] | Potency [16] | Potency [17] | Potency [19]

O=c1cc(CO)occ1O
inactive: Potency [1] | Potency [2] | Potency [3] | Potency [4] | Potency [6] | Potency [7] | Potency [9] | Potency [10] | Potency [11] | Potency [13] | Potency [14] | Potency [15] | Potency [16] | Potency [17] | Potency [19]

C[N+](C)(C)CC(O)CC(=O)[O-] (configuration not stated)
inactive: Potency [1] | Potency [2] | Potency [3] | Potency [4] | Potency [20] | Potency [6] | Potency [7] | Potency [9] | Potency [10] | Potency [11] | Potency [13] | Potency [14] | Potency [15] | Potency [16] | Potency [17] | Potency [18] | Potency [19]

COC(=O)CCSCCC(=O)OC
inactive: Potency [1] | Potency [2] | Potency [3] | Potency [4] | Potency [20] | Potency [6] | Potency [7] | Potency [8] | Potency [9] | Potency [11] | Potency [12] | Potency [13] | Potency [14] | Potency [15] | Potency [16] | Potency [17] | Potency [18] | Potency [19]

O=c1[nH]c(=O)n([C@H]2C[C@H](O)[C@@H](CO)O2)cc1I
inactive: Potency [1] | Potency [2] | Potency [3] | Potency [4] | Potency [20] | Potency [6] | Potency [7] | Potency [9] | Potency [10] | Potency [11] | Potency [12] | Potency [13] | Potency [14] | Potency [15] | Potency [16] | Potency [17] | Potency [18] | Potency [19]

C[N+](C)(C)CCCCCC[N+](C)(C)C
inactive: Potency [1] | Potency [2] | Potency [3] | Potency [4] | Potency [20] | Potency [6] | Potency [7] | Potency [8] | Potency [9] | Potency [10] | Potency [11] | Potency [12] | Potency [13] | Potency [14] | Potency [15] | Potency [16] | Potency [17] | Potency [18] | Potency [19]
